# Most compounds without a hit are left out; they make up all but 3.5% or so of the library.
# GPR151 activ – activates the human receptor GPR151; activation, % at 11.2 µM; PathHunter beta-arrestin GPR151 cells, luminescence; AID 1508602; hit rate 1% among 650,000; in the data active means activation above about 4.9%
# Target sequence (Q8TDV0 whole entry, looked up): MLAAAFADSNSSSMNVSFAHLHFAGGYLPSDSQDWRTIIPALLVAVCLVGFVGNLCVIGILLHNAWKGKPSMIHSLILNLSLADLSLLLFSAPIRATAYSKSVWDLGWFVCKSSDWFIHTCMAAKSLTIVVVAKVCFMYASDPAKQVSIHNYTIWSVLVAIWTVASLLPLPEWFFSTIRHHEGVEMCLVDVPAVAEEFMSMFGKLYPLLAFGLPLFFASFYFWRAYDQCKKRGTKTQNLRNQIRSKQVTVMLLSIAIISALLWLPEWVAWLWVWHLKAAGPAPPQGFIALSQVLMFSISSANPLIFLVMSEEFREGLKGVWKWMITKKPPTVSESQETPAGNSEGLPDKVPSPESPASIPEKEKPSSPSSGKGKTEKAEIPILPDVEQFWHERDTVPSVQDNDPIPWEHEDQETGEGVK
# MITF inh – blocks human microphthalmia-associated transcription factor; hit rate 0.91% among 650,000; inhibition, % at 2.6 µM; AlphaScreen MITF homodimerization, bead proximity signal; in the data active means inhibition above about 50%
# TEAD-YAP inh – TEAD-YAP interaction inhibition; inhibition, % at 9.12 µM; HEK-TIYL cells, TEAD-Gal4/YAP UAS-luciferase luminescence; AID 1259422; hit rate 1.4% among 640,000; in the data active means inhibition above about 32%
# FBW7 act – human FBW7 E3 ligase activation, primary screen. Q969H0. hit rate 0.13% among 650,000. normalized activity (activation), % at 26.1 µM. AlphaScreen FBW7–phospho-cyclin E peptide binding, activator screen; in the data active means normalized activity above about 1.9%;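 further: purified mutant Fbw7 with reduced substrate affinity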
# MITF inh conf – confirmation of human MITF inhibitors; AlphaScreen MITF homodimerization, biotin/His-MITF beads; shares compounds with MITF inh; inhibition, % at 2.6 µM; hit rate 16% among 4,700; AID 1259372;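 active means inhibition above a cutoff derived from the DMSO control wells, cut at about 28% in these data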;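 further: inhibitors lower the bead chemiluminescence by keeping MITF from dimerizing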
# AlphaScreen DR – counter-screen: compounds optically interfering with AlphaScreen. AlphaScreen optical interference counterscreen, cell-free. hit rate 6% among 480. shares compounds with MITF inh. IC50, µM. AID 1259373; call rule not given here
# AlphaScreen intf2 – counter-screen: compounds optically interfering with AlphaScreen; LysRS AlphaScreen counterscreen, signal interference, triplicate; hit rate 7.6% among 4,700; inhibition, % at 2.6 µM; shares compounds with MITF inh; AID 1259376;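 active means inhibition above a cutoff derived from the DMSO control wells, cut at about 30% in these data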
# Hits are given with their value; 0 = inactive; - = no result shown.
SMILES,GPR151 activ,MITF inh,TEAD-YAP inh,FBW7 act,MITF inh conf,AlphaScreen intf2,others
CCOC(=O)C1CCN(Cc2cn[nH]c2-c2ccccc2)CC1,0,55,0,0,0,0,
O=C(NCCSc1ccccc1)c1cccnc1,0,77,0,0,0,0,
COc1cc(NC(=O)CSc2nc3cc4c(cc3cc2C#N)OCO4)cc(OC)c1,0,0,0,0,-,-,
COc1ccc(Nc2cc(-c3ccccn3)nc(C)n2)cc1,0,0,0,0,-,-,
O=C(c1cccc2ccccc12)N1CCN(Cc2nc3ccccc3[nH]2)CC1,0,59,0,0,0,0,
COc1ccc(-c2nc(NCc3cccnc3)c3ncn(C(C)C)c3n2)cc1,0,0,0,0,-,-,
Fc1ccc(OCCN2CCNCC2)cc1,0,60,0,0,0,0,
COc1ccc(OCC(O)CN2CCN(CCc3ccccn3)CC2)c(C(C)(C)C)c1 (configuration not stated),0,81,0,0,0,0,
CCOC(=O)C1CCN(C(=O)/C=C/c2ccc(F)cc2)CC1,0,71,0,0,0,0,
CCN(CC)c1ccc2cc(C(=O)Nc3cccc(C(F)(F)F)c3)c(=N)oc2c1,0,0,0,0,-,-,
COc1ccccc1CN1CCN(Cc2ccc(C(F)(F)F)cc2)CC1,0,60,0,0,0,0,
OCCOCCN1CCN(Cc2cc(Br)cs2)CC1,0,71,0,0,0,0,
COC(=O)CC1=NN(c2nc3ccccc3[nH]2)C(=O)C1,0,79,0,0,70,97,
Clc1ccc(-c2[nH]ncc2CNCc2cccnc2)cc1,0,58,0,0,0,0,
C=CCNC(=O)C(=O)NCC(c1ccco1)S(=O)(=O)c1ccc(C)cc1 (configuration not stated),0,0,0,0,-,-,
COc1cccc(C(=O)NC(=S)N2CCN(c3ccc([N+](=O)[O-])cc3)CC2)c1,0,71.6,0,0,0,32.6,
COC(=O)c1cccc(NC(=O)CCOc2ccccc2)c1,0,51,0,0,0,0,
Cc1ccc(C)c(CN2CCN(CCOCCO)CC2)c1,0,81,0,0,0,0,
OC(CNC1CCN(Cc2ccccc2)C1)COCc1ccccc1Cl (configuration not stated),0,54.8,0,0,0,0,
COc1ccccc1CNC(=O)CCc1nnc(Cc2c[nH]c3ccccc23)o1,0,0,0,0,-,-,
COc1cccc(CN2CCN(Cc3cccc(Br)c3)CC2)c1OC,0,70,0,0,0,0,
Cc1ccc(CCNC(=O)C2C3C=CC4(CN(Cc5ccccc5Cl)C(=O)C24)O3)cc1 (configuration not stated),0,0,0,0,-,-,
Cc1nn2c(N(C)CCO)c3c(nc2c1-c1ccccc1)CCC3,0,0,0,0,-,-,
CCc1cccc(OCCn2ccnc2)c1,0,53.8,0,0,0,0,
CC(=O)Nc1ccc(NC(=O)c2cccc(-c3ccc(C(=O)N4CCN(C)CC4)cc3)n2)cc1,0,0,0,0,-,-,
SMILES,GPR151 activ,MITF inh,TEAD-YAP inh,FBW7 act,MITF inh conf,AlphaScreen intf2,others
OCCN1CCN(Cc2cc(Br)cs2)CC1,0,73,0,0,0,0,
CCc1ccc(NC(=O)CSc2nc3ccccc3c(=O)n2CCCC(=O)NCCc2ccccc2)cc1,0,0,0,0,-,-,
CN1C(=O)[C@H]2CN(C(=O)NCc3ccccc3)CCN2C(=O)[C@@H]1Cc1ccccc1,0,80.4,0,0,68.2,0,AlphaScreen DR=0
Cc1c(CC(C)C)nc(C#N)c(N)c1-c1ccccc1,0,0,0,0,-,-,
Cc1ccc2c(c1)Oc1ccc(NC(=O)CCCl)cc1C(=O)N2,0,0,33,0,-,-,
CCCNc1nc(-c2cccc(C(C)=O)c2)nc2c1ncn2C1CCCCC1,0,0,0,0,-,-,
COc1ccc(-c2noc(CN(C)CCOc3ccccc3)n2)c(OC)c1OC,0,0,0,0,-,-,
Cc1ncc(CO)c(/C=N/Nc2cccc(Cl)n2)c1O,0,0,0,0,-,-,
Nc1ccc(S(=O)(=O)NCc2ccncc2)cc1,0,0,0,0,-,-,
COc1cccc2cc(C(=O)Nc3ccccc3)c(=Nc3ccc(F)cc3)oc12,0,0,0,0,-,-,
Cc1cc(N=Cc2ccc([N+](=O)[O-])o2)ccc1S(=O)(=O)O,0,58,0,0,47,0,AlphaScreen DR=0
CN(c1ccc(C(=O)NCc2ccc(Cl)cc2)cc1)S(C)(=O)=O,0,0,0,0,-,-,
Cc1cc2oc3c(c(=O)c2cc1C)C(c1cccnc1)N(CCCN(C)C)C3=O (configuration not stated),0,82.9,0,0,0,0,
O=C(Cn1cc(C(=O)c2ccccc2)c(=O)c2ccccc21)Nc1ccccc1,0,0,0,0,-,-,
Cc1cccc(CN2CCN(Cc3ccccc3C(F)(F)F)CC2)c1,0,76,0,0,0,0,
Cc1ccc(F)cc1Nc1nc(Cc2ccccc2)nc2sc(C)c(C)c12,0,0,0,0,-,-,
COCc1cc(=O)[nH]c(Nc2nc3ccccc3o2)n1,0,65,0,0,75,101,
COC(=O)c1sc(NC(=O)CN2CCCCC2C)c(C(=O)OC)c1C (configuration not stated),0,59,0,0,0,0,
O=C(Oc1ccccc1)c1ccc(NC(=O)c2cc(S(=O)(=O)N3CCOCC3)ccc2Cl)cc1,0,0,0,0,-,-,
COc1ccc(-c2cnc(NCCCn3ccnc3)nc2)cc1,0,0,0,0,-,-,
CC(OC(=O)c1ccc(O)cc1)C(=O)Nc1ccc(Cl)c(Cl)c1 (configuration not stated),0,0,0,0,-,-,
CCCN1CCCc2cc(CCNS(C)(=O)=O)ccc21,0,51,0,0,0,0,
COc1ccc(CNCCCN2CCOCC2)c(OC)c1,0,0,0,0,-,-,
COc1ccccc1C1C2CN(Cc3ccccc3)CC=C2C(C#N)=C(N)C1(C#N)C#N (configuration not stated),0,0,0,1.9,-,-,
COc1cc(OC)c(OC)cc1CN1CCN(Cc2cccnc2)CC1,0,82,0,0,0,0,
SMILES,GPR151 activ,MITF inh,TEAD-YAP inh,FBW7 act,MITF inh conf,AlphaScreen intf2,others
FC(F)(F)c1ccccc1CN1CCN(Cc2cccc(Cl)c2)CC1,0,69,0,0,0,0,
Nc1ccc(S(=O)(=O)N2CCOC3CCCCC32)cc1 (configuration not stated),0,76,0,0,0,0,
CC(=O)N1CCN(Cc2ccc(Br)s2)CC1,0,0,0,0,-,-,
Cc1ccc(C(=O)C2CCN(C(=S)NCCCN(C)C)CC2)cc1,0,0,0,0,-,-,
COc1cccc(C(=O)NCc2nnc(SCC(=O)N3N=C(c4cccs4)CC3c3ccc(C)cc3)n2-c2ccccc2)c1 (configuration not stated),0,0,0,0,-,-,
COc1cc2c(cc1OC)C(c1cc3cc4c(cc3[nH]c1=O)OCO4)N(C(=O)C1CC1)CC2 (configuration not stated),0,67,0,0,0,0,
CCOC(=O)c1[nH]c(C)c(C(=O)c2ccccc2Cl)c1C,0,0,0,0,-,-,
COCCCNCCCOc1ccc(C(C)C)c(C)c1,0,59.1,0,0,0,0,
Cc1ccc(S(=O)(=O)N2CCN(Cc3cccc(C)c3)CC2)cc1,0,0,0,0,-,-,
CC(C)(C)c1nnc(NC(=O)CN2C(=O)c3ccccc3C2=O)s1,0,0,0,0,-,-,
CC1Cc2ccccc2N1C(=O)CN1CCN(C)CC1 (configuration not stated),0,77,0,0,0,0,
COCCNCCOCCOc1c(C)cccc1C(C)(C)C,0,61,0,0,0,0,

# Compound activity (PubChem BioAssay)
